Source: PubChem BioAssay
The source made the active and inactive calls.

Assays:
[1] = system: Plasmodium falciparum Sir2 (PF13_0152, Sir2A); experiment: Plasmodium falciparum Sir2A binding compounds – biochemical, small-molecule microarray, 635 nm fluorescence, primary screen (AID 1098); settings: fluorescence 635 nm, higher = more signal;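 further: score merges spot fluorescence intensity with its signal-to-noise ratio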
[2] = probe aDKK1 binding to arrayed compounds – biochemical, biotinylated probe, 635/667 nm fluorescence, primary screen (AID 1099); settings: small-molecule microarray, higher = more signal;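 further: score merges 667nm spot fluorescence with signal to noise across triplicate slides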
[3] = probe aCHRDL2 binding to arrayed compounds – biochemical, biotinylated probe, 635/667 nm fluorescence, primary screen (AID 1100); settings: small-molecule microarray, higher = more signal
[4] = change in splice reporter luminescence, either direction, cell-based, HEK293, spliceosome inhibition project, primary screen (AID 1101); settings: HEK293 splicing luciferase reporter, 24 h, higher = more signal, called active from +8 up or from −8 down;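 further: HEK293 cells carrying a splicing-competent luciferase reporter gene; test concentration not given here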
[5] = molecular target: Fibroblast growth factor 10 (Homo sapiens) (UniProt O15520); experiment: compounds binding fibroblast growth factor 10 – biochemical, small-molecule microarray, 635 nm fluorescence, primary screen (AID 1102); settings: FGF10 binding, fluorescence 635 nm, higher = more signal
[6] = system: glycogen synthase kinase-3 (GSK3A per assay name; protocol says GSK3B); experiment: compounds binding glycogen synthase kinase-3 – biochemical, small-molecule microarray, 635 nm fluorescence, GSK3A, primary screen (AID 1103); settings: fluorescence 635 nm, higher = more signal; further: the record names both GSK3A and GSK3B
[7] = molecular target: Epidermal growth factor receptor (Homo sapiens) (UniProt P00533); experiment: compounds binding epidermal growth factor receptor – biochemical, small-molecule microarray, 635 nm fluorescence, primary screen (AID 1104); settings: EGFR binding, higher = more signal;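 further: score merges 667 nm emission intensity with spot signal to noise over triplicate slides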
[8] = molecular target: Follistatin-related protein 3 (Homo sapiens) (UniProt O95633); experiment: compounds binding follistatin-related protein 3 – biochemical, small-molecule microarray, 635 nm fluorescence, primary screen (AID 1105); settings: FSTL3 binding, higher = more signal;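 further: score merges emission near 667 nm and signal to noise per printed spot across three slides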
[9] = molecular target: Dickkopf-related protein 1 (Homo sapiens) (UniProt O94907); experiment: small molecules binding DKK1 protein – biochemical, small-molecule microarray, 635 nm fluorescence scan, primary screen (AID 1106); settings: higher = more signal;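 further: score merges emission near 667 nm with signal to noise over three replicate slides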
[10] = system: Inhibin beta A chain (activin A); experiment: small molecules binding activin A – biochemical, small-molecule microarray, 635 nm fluorescence scan, primary screen (AID 1107); settings: INHBA, higher = more signal;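 further: mouse activin A protein probed at 4.33 µg/mL on printed slides; score merges bound-protein fluorescence near 667 nm with spot signal-to-noise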
[11] = system: Human papillomavirus type 1a protein E7 (residues 44-93); experiment: small molecules binding HPV E7 44-93 – biochemical, small-molecule microarray, residues 44-93, 635 nm fluorescence, primary screen (AID 1108); settings: fluorescence 635 nm, higher = more signal;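 further: E7 fragment applied at 1 µg/mL in TBST for 1 h at 4 C; score combines spot fluorescence with its signal to noise ratio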
[12] = hepatitis C replication reporter changes, two-sided – Huh7 cells, luciferase reporter, HCV replication inhibitor project, primary screen (AID 1109); settings: Huh7 HCV replicon luciferase reporter, 48 h; higher = more signal;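 further: huh7 hepatoma cells harbouring a luciferase neomycin HCV replicon reporter; luciferase luminescence as measure of HCV replicon replication; test concentration not given here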
[13] = molecular target: Left-right determination factor 2 (Homo sapiens) (UniProt O00292); experiment: small molecules binding LEFTY2 protein – biochemical, small-molecule microarray, 635 nm fluorescence scan, primary screen (AID 1110); settings: higher = more signal
[14] = molecular target: Calmodulin-1 (Homo sapiens) (UniProt P0DP23); experiment: small molecules binding calmodulin-1 with EGTA – biochemical, small-molecule microarray, Cy5-labelled CALM1, profiling panel (AID 1111); settings: Cy5-CALM1 binding fluorescence, higher = more signal;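 further: labelled calmodulin applied in Tris saline Tween buffer holding calcium plus EGTA and DTT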
[15] = molecular target: Calmodulin-1 (Homo sapiens) (UniProt P0DP23); experiment: small molecules binding Ca-loaded calmodulin-1 – biochemical, small-molecule microarray, Cy5-labelled CALM1, plus calcium, artefact control for SMM control-protein annotation, profiling panel (AID 1112); settings: Cy5-CALM1 binding fluorescence, higher = more signal;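 further: score merges spot fluorescence with signal to noise from triplicate slides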
[16] = probe aWnt5a binding to arrayed compounds – biochemical, biotinylated probe, 635/667 nm fluorescence, primary screen (AID 1113); settings: small-molecule microarray, higher = more signal;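 further: score merges 667 nm fluorescence intensity with signal-to-noise per printed feature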
[17] = probe aShh binding to arrayed compounds – biochemical, biotinylated probe, 635/667 nm fluorescence, primary screen (AID 1114); settings: small-molecule microarray, higher = more signal;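 further: probe is biotin-labelled aShh protein from a stem cell growth factor screen; measures binding of labelled protein to compounds printed on the slide; score merges feature fluorescence at 667 nm with signal-to-noise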
[18] = probe aNog binding to arrayed compounds – biochemical, biotinylated probe, 635/667 nm fluorescence, primary screen (AID 1115); settings: small-molecule microarray, higher = more signal;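 further: probe is biotinylated aNog protein used at 0.15 µg/mL for 1 h at 4 C; z-score combines 667 nm fluorescence of each spot with its signal to noise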
[19] = molecular target: Torsin-1A-interacting protein 1 (Homo sapiens) (UniProt Q5JTV8); experiment: compound microarray binding of lysate hLAP1 – cell lysate, small-molecule microarray, COS7 lysate, 635/667 nm fluorescence, primary screen (AID 1116); settings: 635 nm fluorescence, higher = more signal
[20] = molecular target: Alpha-bungarotoxin (Bungarus multicinctus) (UniProt P60615); experiment: compounds binding labelled alpha-BTX control protein – biochemical, small-molecule microarray, Alexa647 label, 635/667 nm fluorescence, artefact control for SMM control protein annotation, profiling panel (AID 1117); settings: alpha-BTX-A647 binding fluorescence, higher = more signal
Chain of Alpha-bungarotoxin (Bungarus multicinctus) (P60615 whole entry, looked up): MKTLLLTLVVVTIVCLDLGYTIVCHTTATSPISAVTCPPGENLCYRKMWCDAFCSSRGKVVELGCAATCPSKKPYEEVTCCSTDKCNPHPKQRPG

Chain of Left-right determination factor 2 (Homo sapiens) (O00292 whole entry, looked up): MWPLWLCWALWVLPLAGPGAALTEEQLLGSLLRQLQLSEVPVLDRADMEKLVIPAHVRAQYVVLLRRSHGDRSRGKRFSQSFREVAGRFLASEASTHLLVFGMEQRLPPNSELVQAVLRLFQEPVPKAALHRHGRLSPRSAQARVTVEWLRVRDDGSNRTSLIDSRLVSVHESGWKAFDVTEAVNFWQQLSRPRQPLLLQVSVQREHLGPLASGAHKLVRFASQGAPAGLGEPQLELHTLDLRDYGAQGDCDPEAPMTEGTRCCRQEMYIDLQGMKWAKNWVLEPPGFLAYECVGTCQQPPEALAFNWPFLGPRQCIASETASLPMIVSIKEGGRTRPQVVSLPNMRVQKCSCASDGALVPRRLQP
Chain of Torsin-1A-interacting protein 1 (Homo sapiens) (Q5JTV8 whole entry, looked up): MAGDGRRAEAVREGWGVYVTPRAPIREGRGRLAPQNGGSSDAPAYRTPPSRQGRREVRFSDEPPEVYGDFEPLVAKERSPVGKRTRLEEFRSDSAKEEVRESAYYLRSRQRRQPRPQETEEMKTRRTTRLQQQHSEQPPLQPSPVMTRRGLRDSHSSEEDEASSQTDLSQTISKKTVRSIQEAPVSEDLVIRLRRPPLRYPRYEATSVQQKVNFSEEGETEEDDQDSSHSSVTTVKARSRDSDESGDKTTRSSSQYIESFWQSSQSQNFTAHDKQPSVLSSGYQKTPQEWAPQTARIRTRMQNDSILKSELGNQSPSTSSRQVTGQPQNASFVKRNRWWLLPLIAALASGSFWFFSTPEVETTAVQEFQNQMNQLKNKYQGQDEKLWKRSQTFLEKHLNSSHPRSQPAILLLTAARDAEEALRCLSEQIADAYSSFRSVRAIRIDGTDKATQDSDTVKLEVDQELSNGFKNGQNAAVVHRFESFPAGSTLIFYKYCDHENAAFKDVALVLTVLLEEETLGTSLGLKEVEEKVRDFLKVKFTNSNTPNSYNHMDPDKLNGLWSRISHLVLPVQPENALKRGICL
Chain of Dickkopf-related protein 1 (Homo sapiens) (O94907 whole entry, looked up): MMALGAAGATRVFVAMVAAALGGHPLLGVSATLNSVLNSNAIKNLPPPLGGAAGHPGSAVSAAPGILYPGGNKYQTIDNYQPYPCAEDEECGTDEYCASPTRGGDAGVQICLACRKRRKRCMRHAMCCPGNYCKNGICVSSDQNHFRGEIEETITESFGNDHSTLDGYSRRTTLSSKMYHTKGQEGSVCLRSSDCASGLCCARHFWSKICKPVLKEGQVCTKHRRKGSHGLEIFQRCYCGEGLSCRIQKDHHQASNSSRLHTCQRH
Chain of Epidermal growth factor receptor (Homo sapiens) (P00533 whole entry, looked up): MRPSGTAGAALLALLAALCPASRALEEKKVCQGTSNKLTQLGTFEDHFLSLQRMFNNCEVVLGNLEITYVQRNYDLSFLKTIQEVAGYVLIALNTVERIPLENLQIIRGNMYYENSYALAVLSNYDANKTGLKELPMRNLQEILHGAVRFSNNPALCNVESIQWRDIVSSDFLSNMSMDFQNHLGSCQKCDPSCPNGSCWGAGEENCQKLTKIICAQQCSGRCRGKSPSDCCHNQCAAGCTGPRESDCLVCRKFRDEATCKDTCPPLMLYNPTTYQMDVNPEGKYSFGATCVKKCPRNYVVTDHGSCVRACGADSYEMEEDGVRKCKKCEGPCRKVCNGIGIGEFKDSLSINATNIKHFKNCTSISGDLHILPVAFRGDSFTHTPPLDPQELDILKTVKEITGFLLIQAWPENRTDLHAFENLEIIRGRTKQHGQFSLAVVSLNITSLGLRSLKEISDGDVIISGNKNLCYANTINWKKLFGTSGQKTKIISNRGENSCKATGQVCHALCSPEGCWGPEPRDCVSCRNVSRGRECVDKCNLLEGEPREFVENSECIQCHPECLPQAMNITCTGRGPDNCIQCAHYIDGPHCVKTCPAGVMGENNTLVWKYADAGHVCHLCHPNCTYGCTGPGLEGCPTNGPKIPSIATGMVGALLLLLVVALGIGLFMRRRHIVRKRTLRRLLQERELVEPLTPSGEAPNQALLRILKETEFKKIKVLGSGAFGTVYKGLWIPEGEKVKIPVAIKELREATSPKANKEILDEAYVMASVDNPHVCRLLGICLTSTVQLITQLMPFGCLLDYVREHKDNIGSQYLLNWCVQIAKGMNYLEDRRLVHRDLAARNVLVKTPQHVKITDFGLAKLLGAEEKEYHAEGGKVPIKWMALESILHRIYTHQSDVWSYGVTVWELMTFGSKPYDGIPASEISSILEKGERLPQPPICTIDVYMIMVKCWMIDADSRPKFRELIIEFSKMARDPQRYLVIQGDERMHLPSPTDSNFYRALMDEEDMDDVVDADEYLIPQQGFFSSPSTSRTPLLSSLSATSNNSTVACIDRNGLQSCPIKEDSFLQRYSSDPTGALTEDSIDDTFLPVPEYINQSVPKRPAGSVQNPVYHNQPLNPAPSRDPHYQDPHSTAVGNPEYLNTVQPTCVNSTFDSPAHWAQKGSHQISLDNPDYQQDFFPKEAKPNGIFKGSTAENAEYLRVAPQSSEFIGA
Chain of Fibroblast growth factor 10 (Homo sapiens) (O15520 whole entry, looked up): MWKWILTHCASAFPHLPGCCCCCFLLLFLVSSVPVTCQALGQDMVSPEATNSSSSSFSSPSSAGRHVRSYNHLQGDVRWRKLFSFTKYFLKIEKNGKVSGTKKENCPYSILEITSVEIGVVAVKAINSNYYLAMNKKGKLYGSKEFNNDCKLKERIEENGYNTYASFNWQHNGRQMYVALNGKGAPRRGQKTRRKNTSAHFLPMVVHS
Chain of Follistatin-related protein 3 (Homo sapiens) (O95633 whole entry, looked up): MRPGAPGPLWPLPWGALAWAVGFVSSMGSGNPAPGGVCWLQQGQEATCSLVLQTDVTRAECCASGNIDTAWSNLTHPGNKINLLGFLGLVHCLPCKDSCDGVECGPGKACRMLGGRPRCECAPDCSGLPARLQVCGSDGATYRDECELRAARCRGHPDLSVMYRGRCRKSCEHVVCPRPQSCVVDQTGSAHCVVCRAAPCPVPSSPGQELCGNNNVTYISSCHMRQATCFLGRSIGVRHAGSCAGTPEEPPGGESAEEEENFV

Row | Structure (SMILES) | composite z-score [1] | composite z-score [2] | composite z-score [3] | z-score [4] | composite z-score [5] | composite z-score [6] | composite z-score [7] | composite z-score [8] | composite z-score [9] | composite z-score [10] | composite z-score [11] | z-score [12] | composite z-score [13] | composite z-score [14] | composite z-score [15] | composite z-score [16] | composite z-score [17] | composite z-score [18] | composite z-score [19] | composite z-score [20]
1 | CN(C)CCCCCCNC(=O)[C@@H]1C[C@@H]2C(=O)N[C@@H](Cc3ccccc3)C(=O)N2[C@@H]1c1cccc(OCCO)c1 | 1.12 | 0.182 | 0.635 | -0.326 (inactive) | 0.393 | 1.31 | 0.464 | 0.721 | 0.872 | 0.728 | 1.39 | 1.73 | 0.637 | -0.345 | -0.287 | -0.0472 | 0.0756 | 0.109 | 1.93 | 2.64
2 | COCCOC(=O)N1C(=O)[C@@]2(c3cc(C#CCCO)ccc31)[C@H](C(=O)NC[C@H](O)c1ccccc1)[C@H]1C(=O)O[C@H](c3ccccc3)[C@H](c3ccccc3)N1[C@@H]2c1ccc(OCCO)cc1 | 1.24 | 0.112 | 0.169 | -1.33 (inactive) | 0.901 | 1.3 | 0.887 | 1.26 | 0.512 | 0.585 | 1.08 | -0.646 | 0.532 | 1.09 | -0.191 | -0.197 | -0.23 | -0.456 | 0.274 | 0.895
3 | COCC1=C([C@H](O)CCc2ccccc2)[C@H](CO)[C@@H]2C(=O)N(Cc3ccccc3)C(=O)[C@@H]2C1 | -0.0333 | -0.253 | -0.25 | 0.212 (inactive) | 0.438 | 0.0321 | 0.313 | 0.265 | 0.391 | 0.554 | -0.0325 | -0.711 | 0.435 | -0.519 | -0.465 | -0.0194 | -0.214 | -0.139 | 0.167 | 0.206
4 | CN(C)CCCC[C@@H]1NC(=O)[C@@H]2C[C@H](C(=O)NCc3ccc(F)cc3)[C@H](c3cccc(OCCO)c3)N2C1=O | 1.17 | 0.0666 | 0.0708 | -0.815 (inactive) | 1.36 | 0.833 | 0.267 | 1.17 | 0.314 | -0.218 | 1.17 | 0.679 | 0.748 | 0.337 | 0.136 | -0.1 | 0.207 | -0.399 | 1.07 | 0.356
5 | COC(=O)[C@@]1(Cc2ccc(OC)cc2)[C@H]2c3cc(C(=O)N4CCCC4)n(CCN4CCOCC4)c3C[C@H]2CN1C(=O)c1ccccc1 | 1.25 | 2.6 | 1.52 | 0.0643 (inactive) | 1.35 | 0.325 | 0.947 | 0.629 | -0.138 | 0.492 | 1.04 | -0.882 | 0.285 | 1.55 | 1.21 | 1.19 | 2.65 | 2.75 | 0.934 | 0.609
